Data taken from PubChem BioAssay (EPA / NIEHS).
Values joined by “and” are separate entries in the source; they are usually repeats but may differ in a detail not shown here. Equal entries are not always repeated. Inconclusive results are not listed. Some structures have more than one record in an assay (separate samples or runs), and their calls can disagree. Active and inactive are the calls of the source. The calls were made as follows, unless noted: active = hit-call score of the fitted dose curve at least 0.9, where 1 is the maximum; inconclusive = response in the unintended direction; inactive = score below 0.9.

Assays:
[1] = IUF_NPC4_neurite_length_120hr: Leibniz Research Institute for Environmental Medicine (IUF) 120-hour Neuronal Morphology Assay for Neurite Length (NPC4) (AID 2284302; active = hit-call score of the fitted dose curve at least 0.9, where 1 is the maximum; inactive = score below 0.9)
In short: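 Human fetal cortex (GW 16-19) neural progenitor spheres, 0.3 mm, were plated on poly-D-lysine/laminin in N2 differentiation medium and exposed from day 0 for 120 h, half-feeding at day 3. Mean TUBB3+ neurite length (µm) came from skeletonized images, relative to DMSO.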

CD69, CD69 (gene 969) = experiment: BSK_LPS_CD69: BioMAP Diversity Plus: LPS Assay for CD69 Biomarker Activity (AID 2284303; active = hit-call score of the fitted dose curve at least 0.9, where 1 is the maximum; inactive = score below 0.9); conditions: primary human HUVEC with PBMC
In short: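 Human umbilical vein endothelial cells co-cultured with PBMC under LPS stimulation, chemical exposure 24 h; cell-surface CD69 measured by ELISA and fitted in the positive direction versus DMSO.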

[2] = IUF_NPC5_oligodendrocyte_differentiation_120hr: Leibniz Research Institute for Environmental Medicine (IUF) 120-hour Oligodendrocyte Differentiation Assay (NPC5) (AID 2284304);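 also: primary human fetal neural progenitor spheres plated to migrate and differentiate; share of O4-positive cells among Hoechst nuclei found by CNN image analysis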
In short: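 hNPC spheres, fetal cortex GW 16-19; PDL/laminin, DMEM:F12 3:1 + 1% N2, 37C/5% CO2; 7 concentrations + solvent control, 5 d exposure, half-change day 3. Readout: %O4+ of Hoechst+ nuclei in migration area, CNN classification; DMSO baseline.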

[3] = IUF_NPC4_neurite_area_120hr: Leibniz Research Institute for Environmental Medicine (IUF) 120-hour Neuronal Morphology Assay for Neurite Area (NPC4) (AID 2284305)
In short: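 Human fetal cortex-derived neural progenitor spheres (0.3 mm, GW 16-19) plated on poly-D-lysine/laminin in N2 differentiation medium and exposed from day 0 for 120 h across 7 concentrations plus solvent control. Neurite area is mean pixel area per TUBB3-positive neuron via skeletonization, analysed relative to DMSO.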

[4] = IUF_NPC2-5_cytotoxicity_120hr: Cytotoxicity Assessment at 120 hours in the Leibniz Research Institute for Environmental Medicine (IUF) Neural Progenitor Cell Migration and Differentiation Assay (NPC2-5) (AID 2284307);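 as to AC50: LDH released into supernatant as membrane damage marker via resorufin fluorescence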
In short: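 hNPC spheres on PDL/laminin, N2 medium, 37C; 7 concs + solvent control, DMSO ≤0.1%; 5-day exposure, half medium changed day 3. LDH in supernatant at 120 h, resazurin→resorufin fluorescence, gain-of-signal.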

[5] = IUF_NPC2-5_viability_120hr: Viability Assessment at 120 hours in the Leibniz Research Institute for Environmental Medicine (IUF) Neural Progenitor Cell Migration and Differentiation Assay (NPC2-5) (AID 2284312; active = hit-call score of the fitted dose curve at least 0.9, where 1 is the maximum; inactive = score below 0.9)
In short: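 Human fetal (GW 16-19) neural progenitor spheres of 0.3 mm were plated on poly-D-lysine/laminin in N2 differentiation medium and exposed from day 0 for 120 h, with half-medium refresh at day 3. Viability was read as alamar blue resazurin-to-resorufin fluorescence against DMSO.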

[6] = CCTE_Mundy_HCI_iCellGluta_NOG_NeuriteLength: CCTE's Neurite Outgrowth Assay in iCellGluta cells for Neurite Length, Mundy Lab (AID 2284318)
In short: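 Automated high-content imaging of betaIII-tubulin (Alexa Fluor-488) and Hoechst-stained cells gave neurite length, normalized to the DMSO baseline.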

TTR (gene 7276) = experiment: CCTE_GLTED_hTTR_0.5uM: CCTE's human Transthyretin (hTTR) Inhibition Assay, with 0.5uM TTR, Great Lakes Toxicology and Ecology Division (GLTED) Lab (AID 2284320; active = hit-call score of the fitted dose curve at least 0.9, where 1 is the maximum; inactive = score below 0.9)
In short: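 Cell-free displacement assay in which human TTR at 0.5 uM was incubated with test chemical for 2 h. Displacement of the ANSA probe was read by fluorescence at 380 nm excitation/475 nm emission. Loss of signal was fitted in the positive direction versus DMSO.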

[7] = IUF_NPC1_cytotoxicity_72hr: Cytotoxicity Assessment at 72 hours in the Leibniz Research Institute for Environmental Medicine (IUF) Neural Progenitor Cell Proliferation Assay (NPC1) (AID 2284332);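 also: rising LDH signal means more cytotoxicity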
In short: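 Human fetal neural progenitor spheres (0.3 mm) in EGF/FGF proliferation medium, 37C, exposed 72 h without renewal. LDH release in supernatant read by resorufin fluorescence; gain of signal scored relative to dynamic range.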

IYD (gene 389434) = experiment: CCTE_GLTED_hIYD: CCTE's human Iodotyrosine Deiodinase (xIYD) Inhibition Assay, Great Lakes Toxicology and Ecology Division (GLTED) Lab (AID 2284317);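 also: cell-free human IYD enzyme made in baculovirus insect cells; iodide freed from monoiodotyrosine measured by cerium arsenite color change at 420 nm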
In short: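 hIYD: baculovirus-expressed human IYD deiodinated monoiodotyrosine for 3 h with test chemical; free iodide was measured by Sandell-Kolthoff absorbance at 420 nm and normalized to MNT and DMSO/NaOH controls.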

[8] = TAMU_PeakParms_SingleDonor1434_Asystole: Texas A&M University (TAMU) 1.5-hr Human Induced Pluripotent Stem Cell (iPSC)-derived Cardiomyocytes Calcium (Ca+2) Flux Assay for Cardiotoxicity: Asystole (quiescence of beating) (AID 2284328)
In short: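 Human iPSC-derived cardiomyocytes (donor 1434) were exposed to 0.2, 1, 10 and 100 uM compound in 0.5% DMSO for 90 min at 37C. Ca2+-dye fluorescence gave average peak frequency; POD is EC95, a 95% beat-rate drop versus DMSO.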

[9] = CCTE_Deisenroth_5AR_NBTE_donor: CCTE's 5alpha-reductase NanoBRET Target Engagement Assay […], Deisenroth Lab (AID 2284319; active = hit-call score of the fitted dose curve at least 0.9, where 1 is the maximum; inactive = score below 0.9); conditions: actives raise or lower the signal
In short: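 In this secondary endpoint, donor luminescence from SRD5A2-NanoLuc in transfected HEK293T flags artifacts. Test chemical (10 nM - 29.9 uM) is present five hours, tracer the last two; mock-tracer wells run plate-matched; data fitted bidirectionally against DMSO.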

[10] = CCTE_Deisenroth_5AR_NBTE_acceptor: CCTE's 5alpha-reductase NanoBRET Target Engagement Assay - Autofluorescence Screen, Deisenroth Lab (AID 2284321; active = hit-call score of the fitted dose curve at least 0.9, where 1 is the maximum; inactive = score below 0.9;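 also: compound fluorescence in the acceptor channel under 460 nm excitation flags autofluorescence artifacts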); conditions: actives raise or lower the signal
In short: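 Autofluorescence check: ToxCast chemicals, nominal 100 uM, excitation 460 nm, n=3 runs. Acceptor fluorescence endpoint, bidirectional fit relative to DMSO. Parent assay in HEK293T, 5 h post-dose.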

SRD5A2 (gene 6716) = experiment: CCTE_Deisenroth_5AR_NBTE_ratio: CCTE's 5alpha-reductase NanoBRET Target Engagement Assay - Ratio, Deisenroth Lab (AID 2284322; active = hit-call score of the fitted dose curve at least 0.9, where 1 is the maximum; inactive = score below 0.9); conditions: actives raise or lower the signal
In short: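 HEK293T transiently expressing SRD5A2-NanoLuc; cells exposed to chemical (8-point, 10 nM - 29.9 uM) for 5 h total, testosterone tracer added for final 2 h. NanoBRET acceptor/donor ratio (650/460 nm), bidirectional fit vs DMSO.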

[11] = VALA_TUBHUV_Agonist_CellCount: Viability Assessment in the VALA Sciences human Umbilical Vein Endothelial Tubule Formation (TUBHUV) Agonism Assay (AID 2284309)
In short: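 HUVEC co-cultured 1:3 with HDF for 3 days in 10 ng/ml VEGF, then compounds added in VEGF medium for a further 3 days (72 h). Nuclear-stain/CD31 imaging cell count. Positive-direction fit versus 0.1% DMSO vehicle.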

[12] = VALA_TUBIPS_Agonist_TubuleLength: VALA Sciences human iPS-derived Endothelial Tubule Formation (TUBIPS) Agonism Assay (AID 2284311)
In short: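 Human iPS-derived endothelial cells were exposed to compound for 72 h. Tubule formation was imaged by high-content fluorescence and scored as gain of signal relative to DMSO vehicle (agonist mode).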

[13] = VALA_TUBIPS_Antagonist_TubuleLength: VALA Sciences human iPS-derived Endothelial Tubule Formation (TUBIPS) Antagonist Assay (AID 2284313)
In short: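 Cells grown 3 days with 10 ng/ml VEGF, then exposed to compounds in VEGF medium for another 3 days. After fixation, nuclear stain and CD31 immunofluorescence imaging gave mean total tubule length against 0.1% DMSO; suramin (100 uM) inhibition control.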

[14] = VALA_MIGHUV2_WoundArea: VALA Sciences human Umbilical Vein Endothelial Cell Migration (MIGHUV) Assay, Area of Scratch Wound after Recovery (AID 2284316)
In short: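 HUVEC seeded at 9000 cells/well, scratched after 24 h; test chemical added within 30 min, 6-point concentration response in triplicate (0.1% DMSO vehicle). After 24 h wound recovery, cells fixed and Hoechst-stained nuclei in wound area imaged; Cytochalasin D reference control.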

Measured: AC50

O=C(O)C(F)(F)C(F)(F)C(F)(F)C(F)(F)C(F)(F)C(F)(F)C(F)(F)F
active: CD69, CD69 (gene 969) 220 nM and 30 µM | TTR (gene 7276) 450 nM [middle of 4 runs]
inactive: [1] | CD69, CD69 (gene 969) | [2] | [3] | [4] | [5] | [6] | [7]

CCOCN(C(=O)CCl)c1c(C)cccc1CC
inactive: IYD (gene 389434) | [8]

CCCN(CCOc1c(Cl)cc(Cl)cc1Cl)C(=O)n1ccnc1
inactive: IYD (gene 389434) | [9] | [10] | SRD5A2 (gene 6716)

COP(=O)(OC)OC=C(Cl)Cl
inactive: [7]
active: [1] 13.5 µM | [3] 13.3 µM | [4] 89 µM | [5] 29.7 µM | [6] 12.9 µM

O=S(=O)(O)C(F)(F)C(F)(F)C(F)(F)C(F)(F)C(F)(F)C(F)(F)C(F)(F)C(F)(F)F
inactive: [1] | CD69, CD69 (gene 969) | [2] | [4] | [11] | [12] | [5] | [13] | [14] | IYD (gene 389434) | [6] | [7]
active: [1] 0.362 µM | [4] 62.4 µM | IYD (gene 389434) 59 µM and 90.4 µM | TTR (gene 7276) 489 nM and 455 nM | [7] 3.31 µM

O=S1OCC2C(CO1)C1(Cl)C(Cl)=C(Cl)C2(Cl)C1(Cl)Cl (configuration not stated)
inactive: [1] | [3] | [4] | [5] | [9] | [10] | SRD5A2 (gene 6716) | [8] | [7]
active: [2] 2.92 µM | [6] 8.78 µM

O=[N+]([O-])/N=C1\NCCN1Cc1ccc(Cl)nc1
active: [6] 15 µM
inactive: [1] | [2] | [3] | [4] | [5] | [9] | [10] | SRD5A2 (gene 6716) | [7]

CC[C@H](C)[C@H]1O[C@]2(C=C[C@@H]1C)C[C@@H]1C[C@@H](C/C=C(\C)[C@@H](O[C@H]3C[C@H](OC)[C@@H](O[C@H]4C[C@H](OC)[C@@H](O)[C@H](C)O4)[C@H](C)O3)[C@@H](C)/C=C/C=C3\CO[C@@H]4[C@H](O)C(C)=C[C@@H](C(=O)O1)[C@]34O)O2 (tested in a mixture with another compound)
active: [1] 7.61 µM | [2] 0.444 µM | [4] 6.89 µM | [5] 8.02 µM | [6] 3.44 µM
inactive: [3] | [7]
